High-throughput results as filed in PubChem.
Only some compounds are listed: those with a hit (about 19% of all), similar ones and a draw of the others.
TDP1 cell noCPT: qHTS for Inhibitors of human tyrosyl-DNA phosphodiesterase 1 (TDP1): qHTS in cells in absence of CPT; AID 686978, 2013; DT40 Tdp1-/- hTDP1 cells, no CPT, ATP luminescence, 48 h; Potency, µM (titrated, usually from 46.2 µM), inactives show top-dose activity change, negative = growth inhibition, most hits filed as inhibitors; 420,000 tested, 15% active; further: potency means the concentration at half of the fitted maximal effect; nearly all actives have a fitted effect of over 55% in size
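Chicken DT40 Tdp1-/- cells stably complemented with human TDP1 were seeded at 400 cells/well with DMSO in place of 20 nM camptothecin. After compound pinning, cells grew at least 48 hr at 37 °C; viability read by CellTiter-Glo luminescence.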
uPA generation: qHTS for Inhibitors of Cell Surface uPA Generation; cell surface uPA generation assay, qHTS; Potency, µM (series often up to 38.3 µM), without a hit: at the highest dose activity change, negative = inhibition, hits mostly inhibitors; 330,000 tested, 0.31% active; AID 540303, 2011; active means well fitted inhibition curve with a large enough effect; inconclusive means small, poorly fitted or top-dose-only effect; inactive means no such curve, though single readings can be large or run the other way; tested in mouse RAW 264.7 cells; further: potency means the concentration at half of the fitted maximal effect; nearly all actives have a fitted effect of over 55% in size
IL-1B inflam inh: qHTS for Inhibitors of Inflammasome Signaling: IL-1-beta AlphaLISA Primary Screen; THP-1 LPS/ATP IL-1B secretion, AlphaLISA, 16 h; active compounds read low; AID 743279, 2014; activity change, % at 57.5 µM; 360,000 tested, 4.7% active; in the data active means activity change below about -50%; inconclusive means mostly about -30% to -49%
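Secreted IL-1B measured by AlphaLISA bead assay after 16 h compound exposure of THP-1 cells; compounds (final up to 57.5 uM) added 1 h before LPS (250 ng/mL) and ATP (1.25 mM) stimulation; lower signal means less secretion.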
TDP1 cell CPT: qHTS for Inhibitors of human tyrosyl-DNA phosphodiesterase 1 (TDP1): qHTS in cells in presence of CPT. 420,000 tested, 12% active. Potency, µM (highest dose often 46.2 µM), without a hit: at the highest dose activity change, negative = growth inhibition, hits mostly inhibitors. chicken DT40 Tdp1-/-;hTDP1 cells + 20 nM CPT, ATP luminescence, 48 h; further: potency means the concentration at half of the fitted maximal effect; nearly all actives have a fitted effect of over 55% in size
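Cell growth measured by CellTiter-Glo luminescence after a minimum 48 h, 37 C compound exposure with 20 nM CPT in Tdp1-knockout DT40 cells stably expressing hTDP1, seeded 400/well; qHTS titration format.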
HT1080 IDH1KD tx: qHTS for induction of synthetic lethality in tumor cells producing 2HG: qHTS for the HT-1080-IDH1KD cell line. 360,000 tested, 2% active. HT-1080 IDH1 knockdown viability, ATP luminescence, 48 h. Potency, µM (highest dose often 46.1 µM), for the others: at the highest dose activity, negative = toxicity, most hits filed as cytotoxic;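 further: potency means the concentration at half of the fitted maximal effect; 0% = DMSO wells and -100% = cell-free medium wells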
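IDH1KD HT-1080 cells, 750/well, RPMI + 5% FBS; compound pinned after 2 h settling; 48 h, 37 °C; CellTiter-Glo luminescence; % activity normalised to DMSO and no-cell wells; curves fitted, classed by r2 and efficacy.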
HT1080-NT tox: qHTS for induction of synthetic lethality in tumor cells producing 2HG: qHTS for the HT-1080-NT fibrosarcoma cell line | Potency, µM (top dose mostly 46.1 µM), without a hit: top-dose activity, negative = less viability, hits mostly cytotoxic | HT-1080-NT fibrosarcoma viability, CellTiter-Glo ATP luminescence, 48 h | AID 686970, 2013 | 360,000 tested, 1.6% active;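 further: NT is the 2HG producing partner of a matched IDH1 knockdown line; potency means the concentration at half of the fitted maximal effect; 0% = DMSO-treated cells and -100% = media-only wells without cells; nearly all actives have a fitted effect of over 55% in size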
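Viability by CellTiter-Glo luminescence after 48 h compound exposure at 37C of HT-1080-NT cells (750/well, RPMI, 5% FBS). % activity scaled between DMSO wells and medium-only wells, then curve-fitted and categorized by curve class.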
Starred values were filed as active, the others as inactive; ? = inconclusive; . = no result shown. Unless noted, the call rests on the fitted dose curve; in most records, active means well fitted curve in the direction sought with a large enough effect; inconclusive means small, poorly fitted or top-dose-only effect, or another doubt; inactive means no such curve, though single readings can be large; an effect the other way counts as inactive or inconclusive. Unless noted, on the % scale 0 is the no-effect control and ±100 the full control effect.

SMILES	TDP1 cell noCPT	uPA generation	IL-1B inflam inh	TDP1 cell CPT	HT1080 IDH1KD tx	HT1080-NT tox
CCc1nn(CC(=O)N(CC)Cc2ccccc2)c(=O)c2cc3occc3n12	16µM*	.	.	23µM*	.	.
CCN1CCN(C(c2cccc(F)c2)c2c(O)cc(C)n(CCOC)c2=O)CC1 (configuration not stated)	-1%	.	.	-3%	.	.
COc1cccc(CCN2C(=O)CCC3=C2CCC3=O)c1	-7%	.	0	-22%	9%	?
COc1ccc(-c2cc(NC=O)c3ncc(-c4ccc(C(C)=O)cc4)n3c2)cn1	7.3µM*	.	-13	5.2µM*	?	?
NC(=O)c1ccc(NC(=O)C2CCN(S(=O)(=O)Cc3ccccc3)CC2)cc1	-9%	.	.	-10%	.	.
CC(C)CCNC(=O)Nc1cc(C(=O)NCc2cccc(F)c2)ccc1N1CCCC1	?	.	.	-24%	.	.
CN1CC=C2C(C#N)=C(N)C(C#N)(C#N)C(c3ccsc3)C2C1 (configuration not stated)	?	1%	5	?	-5%	-2%
COc1cc(CN(C(=O)c2ccc(C)cc2)c2ccccn2)cc(OC)c1OC	21µM*	.	.	18µM*	.	.
CN(C)c1ccc(N=c2sc3ccccc3n2C)cc1	-30%	-26%	-51*	-30%	-8%	-20%
O=c1[nH][nH]c2c1C(c1ccc(Cl)c(Cl)c1)OC(CCc1ccccc1)C2 (configuration not stated)	-28%	.	-6	2%	-7%	-13%
COCCC(=O)NC1CCCc2c1cnn2-c1cccc(C)c1C (configuration not stated)	-22%	-3%	20	-19%	20%	7%
Cc1cccc(OCc2nnc(SCC(=O)N(C)C3CCCCC3)o2)c1	?	-3%	-2	18µM*	2%	-6%
COc1ccc(NC(=O)CSC2=Nc3ccccc3C3=NC(CCC(=O)NC4CCCCC4)C(=O)N23)cc1Cl (configuration not stated)	23µM*	.	.	?	.	.
CCOC(=O)[C@H]1[C@H]2COc3ccc(Br)cc3[C@@H]2N2C(=O)CN(Cc3ccc(F)cc3)C(=O)[C@@]12C	21µM*	3%	-13	?	1%	5%
COc1ccc(OC)c(NS(=O)(=O)c2cccc3cccnc23)c1	-29%	-2%	18	-5%	-12%	-7%
CCCN1C[C@@H](C)[C@@H](OC)CN(C)C(=O)c2ccc(NC(=O)c3cccc(F)c3)cc2OC[C@H]1C	-8%	.	17	1%	5%	11%
COc1ccc(-c2noc(CN(C)C(=O)CCCN3C(=O)[C@H]4CC=CC[C@H]4C3=O)n2)cc1	?	.	18	?	-4%	-8%
Cc1cccc(-c2cc(N3CCCN(C)CC3)n3nccc3n2)c1	?	.	-9	?	22%	17%
Nc1cc2[nH]c(=O)c3ccccc3c2cc1[N+](=O)[O-]	?	-10%	-9	23µM*	-27%	-2%
CC(=O)c1ccccc1OCCn1nc(C(=O)O)c2ccccc2c1=O	16µM*	0%	28	-3%	-2%	-3%
CC1(C(=O)NCc2ccc(Cl)cc2)CCN1C(=O)Cc1cccc2ccccc12 (configuration not stated)	?	.	0	?	-4%	-22%
CSCc1ccc(C(=O)NC2CC(C)(C)Cc3c2cnn3-c2ccc(F)cc2)o1 (configuration not stated)	-30%	2%	?	?	-19%	-8%
Cc1ccccc1C(=O)c1ccccc1C(=O)c1ccccc1	16µM*	0%	-1	?	2%	-1%
COc1cccc(/C=C/C(=O)NNC(=O)c2cc(C)oc2C)c1	-12%	11%	-13	-20%	-4%	-2%
O=C(/C=C/c1ccco1)NC(=S)Nc1cccc([N+](=O)[O-])c1	15µM*	-3%	-7	?	13µM*	21µM*
SMILES	TDP1 cell noCPT	uPA generation	IL-1B inflam inh	TDP1 cell CPT	HT1080 IDH1KD tx	HT1080-NT tox
Nc1nc(Cl)cc(N2CCC(c3cc(-c4ccc(Cl)cc4Cl)n[nH]3)CC2)n1	4.1µM*	-10%	-11	4.1µM*	?	?
CC1CCCCN1CCCNC(=O)C1CCN(c2nnc(-n3cccc3)s2)CC1 (configuration not stated)	19%	1%	?	-4%	-2%	1%
CCN(CC)S(=O)(=O)c1cc(NC(=O)CNc2cccc(S(=O)(=O)N3CCCC3)c2)ccc1C	2.6µM*	-5%	?	3.3µM*	-21%	4.6µM*
O=C(NCCc1ccccc1)C1Cc2c(-c3ccc(Cl)cc3)ccnc2O1 (configuration not stated)	?	.	22	?	-22%	-12%
CCOC(=O)C1CCCN(C(=O)c2cc(F)ccc2C)CC1 (configuration not stated)	0%	.	3	10%	15%	-2%
COC(=O)c1ccc(-c2ccc(/C=N/N3C(=O)C4C5C=CC(C6CC56)C4C3=O)o2)cc1 (configuration not stated)	18µM*	-4%	-57*	?	-3%	-3%
CCn1c(=O)c(=O)[nH]c2cc(C(=O)NC(C)c3ccc(S(N)(=O)=O)cc3)ccc21 (configuration not stated)	0%	3%	12	4%	26%	6%
CC(=O)OC1COC(OC(C)=O)CO1 (configuration not stated)	-16%	-3%	21	-21%	-5%	-3%
Cc1c(Cl)c([N+](=O)[O-])nn1CCCC(=O)N1CCN(c2ccccc2)CC1	-16%	-1%	-7	15µM*	4%	4%
O=C(Nc1ccccc1)Nc1ccc(O)c2ccccc12	12µM*	-21%	41	1.6µM*	-17%	-10%
Cc1cc(Nc2nc3ccccc3nc2Cl)n(-c2ccccc2)n1	16µM*	.	?	18µM*	13µM*	?
O=C(CSc1nc2ccccc2c(=O)n1-c1ccccc1)c1c[nH]c2ccccc12	6.5µM*	-2%	7	6.5µM*	-4%	-2%
c1ccc(Sc2ccccc2CN2CCCC2)cc1	-25%	-1%	-29	8%	-2%	-3%
